# Source: PubChem BioAssay (National Center for Advancing Translational Sciences (NCATS))
# Most compounds without a hit are left out; they make up all but 8.8% or so of the library.
# HT1080 IDH1KD tx: kills HT-1080 cells with IDH1 knockdown. HT-1080 IDH1 knockdown viability, ATP luminescence, 48 h. Potency, µM (highest dose often 46.1 µM), for inactives: top-dose activity, negative = toxicity, hits mostly cytotoxic. 360,000 compounds, 2% hits. AID 686971;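 also: potency is read from the fitted curve at half-maximal effect; 0% = DMSO wells and -100% = cell-free medium wells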
#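 Viability of IDH1-knockdown HT-1080 fibrosarcoma cells was assessed by CellTiter-Glo after 48 h at 37 °C with titrated compound; concentration-effect curves were classified by fit quality and response size.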
# IL1B secr inh: inhibitors of inflammasome signaling (IL-1 beta secretion). THP-1 LPS/ATP IL-1B secretion, AlphaLISA, 16 h; hits give low values. activity change, % at 57.5 µM. 360,000 compounds, 4.7% hits; in the data active = activity change below about -50%; inconclusive = mostly about -30% to -49%
#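 Secreted IL-1B measured by AlphaLISA bead assay after 16 h compound exposure of THP-1 cells; compounds (final up to 57.5 uM) added 1 h before LPS (250 ng/mL) and ATP (1.25 mM) stimulation; lower signal means less secretion.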
# HT1080NT lethal: kills 2HG-producing HT-1080-NT fibrosarcoma cells; HT-1080-NT fibrosarcoma viability, CellTiter-Glo ATP luminescence, 48 h; AID 686970; 360,000 compounds, 1.6% hits; Potency, µM (titrated, usually from 46.1 µM), without a hit: top-dose activity, negative = less viability, most hits filed as cytotoxic;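 also: NT is the 2HG producing partner of a matched IDH1 knockdown line; potency is read from the fitted curve at half-maximal effect; 0% = DMSO-treated cells and -100% = media-only wells without cells; nearly all actives have a fitted effect of over 55% in size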
#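 Luminescent CellTiter-Glo readout after 48 hours of compound exposure at 37 degrees C defined viability of HT-1080-NT cells. Activity was normalized to DMSO wells and cell-free media wells; concentration-response curves were fitted and assigned curve classes.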
# KB-3-1 tox: KB-3-1 parental cell cytotoxicity; KB-3-1 viability, CellTiter-Glo ATP luminescence, 72 h; Potency, µM (series often up to 46.1 µM), actives largely listed as cytotoxic; 400,000 compounds, 1.4% hits; AID 1347075; also: potency is read from the fitted curve at half-maximal effect; nearly all actives have a fitted effect of over 60% in size
#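 Screening of KB-3-1 cells (DMEM, 10% FBS, phenol-red free) ran from lowest to highest compound concentration; after 72 h at 37 °C viability was read luminescently and curves fitted.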
# KB-V1 MDR tox: kills drug-selected multidrug resistant KB-V1 cells; KB-V1 MDR cells viability, CellTiter-Glo, 72 h; Potency, µM (titrated, usually from 46.1 µM), usual class: cytotoxic; 400,000 compounds, 3.4% hits; AID 1347076; also: potency is read from the fitted curve at half-maximal effect; nearly all actives have a fitted effect of over 60% in size
#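 Cells of the MDR subline KB-V1 are plated, dosed with compound at multiple concentrations, and incubated 72 h at 37 degrees C; CellTiter-Glo is then added and luminescence read after 10 min.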
# Starred values were filed as active, the others as inactive; i = inactive; ? = inconclusive; · = no result given; [ ] = dose if it differs, or a comment. Unless noted, calls follow the shape of the dose curve; as a rule, active = well fitted curve in the direction sought with a large enough effect; inconclusive = small, poorly fitted or top-dose-only effect, or another doubt; inactive = no such curve, though single readings can be large; an effect the other way counts as inactive or inconclusive. Unless noted, % is scaled to controls: 0 for no effect and ±100 for the full control effect.
SMILES,HT1080 IDH1KD tx,IL1B secr inh,HT1080NT lethal,KB-3-1 tox,KB-V1 MDR tox
CC1(C)S[C@@H]2[C@H](NC(=O)[C@H](N)c3ccccc3)C(=O)N2[C@H]1C(=O)OC1OC(=O)c2ccccc21 (stereo partly drawn),-4.1%,-56.4*,3.0%,i,i
COc1ccc2nc(NC(=O)CSc3nc(C)cc(=O)[nH]3)sc2c1,-2.5%,14.0,1.1%,i,i
CC(OC(=O)c1cc(=O)[nH]c2ccccc12)C(=O)NCc1ccccc1 (stereo not drawn),2.5%,5.2,1.8%,i,i
Cc1cccc(C(=Cc2ccc([N+](=O)[O-])cc2)C(=O)O)c1,0.0%,12.1,6.3%,i,i
CCN(CC)CCn1c(=N)n(CC(O)COc2cccc(C)c2)c2ccccc21 (stereo not drawn),20.6µM*,-67.1*,?,?,i
Cc1sc2ncnc(NCC(c3ccco3)N(C)C)c2c1C (stereo not drawn),7.2%,16.8,5.2%,i,18.4µM*
O=C(Nc1ccccc1N1CCCCC1)C1CCN(S(=O)(=O)c2ccccc2C(F)(F)F)CC1,0.2%,-11.4,-2.6%,i,?
CC1(C(=O)Nc2cccc(OC(F)(F)F)c2)Cc2c(-c3cccc(C(F)(F)F)c3)ccnc2O1 (stereo not drawn),?,14.0,?,?,i
C=CCN1c2ccccc2[C@]23C[C@@H](C(=O)OC)N(C(=O)c4ccc(Br)cc4)C2=NC(C(=O)OC)=C(C(=O)OC)[C@H]13,?,36.2,18.4µM*,?,i
Cc1ccc2c(c1)N(C(=O)N1CCC(C(=O)NCc3cccc(Br)c3)CC1)CCO2,·,·,·,?,i
Cc1noc(C)c1/C=N/Nc1ccccn1,28.7%,-70.5*,17.9%,i,i
CCc1nc2c(OCc3ccc(C(F)(F)F)cc3)cccn2c1N(C)C(C)=O,4.6%,-9.1,13.8%,i,i
CCN(CC)S(=O)(=O)c1ccc(N2CCCCC2)c(NC(=O)C2=COCCO2)c1,-13.9%,-15.5,-10.3%,i,i
CCc1ccc(Nc2n[n+](-c3ccccc3)c(-c3c(Cl)cccc3Cl)s2)cc1,?,-91.8*,20.6µM*,23.1µM*,?
OCC1(CCOc2ccccc2)CCN(Cc2ccccc2C(F)(F)F)CC1,-24.8%,-55.1*,?,i,i
NC(=O)c1nsc(C(=O)N(c2ccccc2F)C(C(=O)NCc2ccc(F)cc2)c2ccc(O)cc2)c1N (stereo not drawn),?,-100.2*,16.4µM*,?,i
O=C(CC(c1cccs1)N1Cc2ccccc2C1=O)Nc1ccccc1F (stereo not drawn),·,·,·,i,i
CCOC(=O)[C@]12CCCC=C1N(Cc1ccc3c(c1)OCO3)C(=O)[C@H](CC(=O)N1CCCCC1)C2,4.9%,-1.7,3.4%,i,?
CCOC(=O)c1sc2nc(CC(=O)OC)nc(NCCN3CCOCC3)c2c1C,1.2%,5.7,9.7%,?,3.66µM*
COc1ccc(CCN(C)CC(=O)Nc2ccc(F)c(Cl)c2)cc1OC,-3.1%,-58.0*,-23.0%,i,?
NC(=O)c1ccc(NC(=O)c2ccc(COc3ccccc3Br)cc2)cc1,23.1%,-9.3,12.7%,i,i
Nc1ncnc2c1ncn2[C@@H]1O[C@H](CCC(=O)NCc2ccccc2)[C@@H](O)[C@H]1O,16.4%,24.0,-2.4%,i,i
CC1CCN(S(=O)(=O)c2cccc(C(=O)O)c2)CC1,-3.9%,8.4,3.4%,i,i
C=CCc1c(C)nc(-c2ccccc2)nc1N/N=C/c1ccccc1,-0.5%,-14.3,-1.4%,i,i
O=C(Nc1ccc(Cl)cc1C(=O)Nc1ccccn1)c1ccco1,-23.2%,-52.0*,1.7%,i,?
SMILES,HT1080 IDH1KD tx,IL1B secr inh,HT1080NT lethal,KB-3-1 tox,KB-V1 MDR tox
COc1ccccc1N1CCN(C2CCCN(C(=O)CC(F)(F)F)C2)CC1 (stereo not drawn),2.6%,13.8,2.5%,i,i
O=[N+]([O-])c1ccc(CC(Cl)c2ccccn2)cc1 (stereo not drawn),-7.8%,-50.1*,-11.3%,i,i
CCOc1ccc(N=c2scc(-c3ccccc3)n2CCO)cc1,-17.3%,-65.6*,?,i,?
COc1cc(C(=O)N=c2sc3ccccc3n2C)cc(OC)c1OC,-0.6%,23.0,-1.8%,i,4.61µM*
C=CCn1c(N)c(C(=O)OC(C)CC)c2nc3ccccc3nc21 (stereo not drawn),-3.0%,?,-3.8%,i,8.2µM*
O=C(NCCC1=CCCCC1)C(=O)NCC(c1ccco1)N1CCN(c2ccccc2F)CC1 (stereo not drawn),2.3%,2.2,13.1%,i,4.11µM*
CCOC(=O)C1(C)CCCCN1C(=O)c1cccc(Cl)c1 (stereo not drawn),5.1%,17.2,10.8%,i,i
COc1cccc(/C=C2/Oc3ccccc3N(CC(=O)NCC3CCCO3)C2=O)c1 (stereo not drawn),14.3%,-16.4,-1.7%,i,i
COc1ccccc1/C=C/C(=O)Nc1ccc2c(c1)OCCO2,?,-58.1*,-23.9%,5.17µM*,20.6µM*
COc1cc(Cl)c(C)cc1NC(=O)C1CCCN(c2ncnc3onc(-c4ccc(F)cc4)c23)C1 (stereo not drawn),·,·,·,i,?
CC1CC(NC(=O)c2c(O)nc3sccn3c2=O)CC(C)(C)C1 (stereo not drawn),-24.1%,56.1,-18.9%,i,18.4µM*
CCn1c(SCC(=O)c2ccccc2)nnc1-c1cc2cc(Br)ccc2o1,-0.1%[9.24 µM],-3.2,13.6%,?,18.4µM*
CCC(c1nc2ccccc2[nH]1)n1c(=O)c(-c2ccco2)nc2ccccc21 (stereo not drawn),-1.3%,-65.5*,6.3%,i,?
CCOC(=O)c1c(NC(=O)COC(=O)/C=C/c2ccco2)sc2c1CC(C)(C)NC2(C)C,-4.3%,-68.2*,1.5%,i,i
COc1ccc(O)cc1CN1CCN(c2ncc(Cc3ccccc3)cn2)CC1,?,-4.1,?,?,?
O=C(CSC1=NCCS1)Nc1nc2ccccc2s1,?,-73.6*,-4.9%,i,?
CN1/C(=C\C(=O)COC(=O)c2ccco2)C(C)(C)c2ccccc21,6.4%,23.3,-0.7%,i,?
CCOC(=O)C1(C)CCCCCN1C(=O)c1ccc(C(F)(F)F)nc1C (stereo not drawn),5.4%,-4.1,-6.1%,i,i
CCc1ccc(Nc2n[n+](-c3ccccc3)c(-c3ccc(N(CC)CC)cc3)s2)cc1,?,-3.6,?,i,i
COCCNC(=O)c1c(N)n(-c2cccc(C)c2)c2nc3ccccc3nc12,-28.0%,-52.7*,-27.5%,i,i
COc1ccccc1OCC(=O)NCC1CCCN(Cc2cnn(C)c2C)C1 (stereo not drawn),-3.7%,1.0,-4.7%,·,·
Cc1ccc(N2C(=O)NC3(CCCCC3)C2=O)cc1,5.8%,-6.1,3.9%,i,i
O=[N+]([O-])c1cc(C(F)(F)F)cc([N+](=O)[O-])c1NCCNC(=S)Nc1cccc(F)c1,-22.3%,-52.9*,-23.9%,i,i
OCCNCc1ccc(OCc2ccc(Cl)cc2Cl)cc1,20.6µM*,-97.8*,?,i,i
Cc1ccc(CCNC(=O)C2CC(c3cc(C(F)(F)F)cc(C(F)(F)F)c3)=NO2)cc1 (stereo not drawn),18.4%,0.1,15.2%,i,?
CCc1ccccc1NC(=O)C1(S(=O)(=O)c2ccc(C)cc2)CC1,1.2%,11.6,1.2%,i,?
COc1ccc(C(CC(=O)c2ccc(C)cc2)Sc2ccccc2N)cc1 (stereo not drawn),-12.5%,8.5,-19.3%,i,i
